In the supplement of paper PMC12645437, “Orthogonal IMiD-Degron Pairs Induce Selective Protein Degradation in Cells” (ACS Chemical Biology, 2025):
Over roughly 8,300 sequences, “log2 fold change of degron read counts, EGFP-low vs EGFP+ sorted cells (limma voom), compound-induced degradation” has its median near -1.1; the highest 2% begin near 3.2. The sample as a whole holds a higher share of the highest values than the screen did.

T1: CRBN, Q96SW2
T1 chain: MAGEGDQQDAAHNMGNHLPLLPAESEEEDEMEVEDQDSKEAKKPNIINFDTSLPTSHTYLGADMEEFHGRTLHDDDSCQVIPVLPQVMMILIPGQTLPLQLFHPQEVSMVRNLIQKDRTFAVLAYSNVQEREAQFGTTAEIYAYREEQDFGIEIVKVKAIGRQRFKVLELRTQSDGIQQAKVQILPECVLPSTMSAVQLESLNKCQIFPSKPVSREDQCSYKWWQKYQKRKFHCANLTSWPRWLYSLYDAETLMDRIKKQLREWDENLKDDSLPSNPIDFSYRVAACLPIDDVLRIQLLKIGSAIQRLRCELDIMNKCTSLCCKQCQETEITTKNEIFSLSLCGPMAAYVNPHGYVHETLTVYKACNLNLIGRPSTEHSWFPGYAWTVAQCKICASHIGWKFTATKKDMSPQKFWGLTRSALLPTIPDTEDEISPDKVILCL


Target: T1, CRBN, Q96SW2
Assay: log2 fold change of degron read counts, EGFP-low vs EGFP+ sorted cells (limma voom), compound-induced degradation; higher = more compound-induced degradation of the degron-EGFP fusion; degrons are variants of IKZF1/3 zinc finger 2; compound dose not given here
Conditions: Jurkat, 18 h
Method: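 Pooled library of 8380 IKZF3 ZF2 degron mutants (positions 146-167 varied within the IKZF3 130-189 degron; only the varied core is printed, flanks not printed) fused to EGFP with IRES-mCherry, lentivirally expressed in Jurkat cells. mCherry+ cells were treated with one IMiD compound for 18 h (dose not stated) and FACS-sorted into EGFP-low and EGFP+ populations. Degron sequences were counted by NGS, and log2FC (EGFP-low vs EGFP+) was estimated by limma voom over 3 biological replicates.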

[1] = compound: compound 19 (5-tert-butyl-thalidomide)
[2] = compound: compound 22 (5-morpholino-thalidomide)
[3] = compound: compound 33 (diphenyl IMiD analogue)
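Note: pooled lentiviral library of zinc finger degron-EGFP fusions in mCherry-positive Jurkat cells, FACS-sorted after compound exposure, with degron abundance counted by next-generation sequencing.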

Sequence | log2 fold change of degron read counts [1] | log2 fold change of degron read counts [2] | log2 fold change of degron read counts [3] | log2 fold change of degron read counts (compound: thalidomide)
FVCPVCGAMFTQKGNLLRHIKL [46F_47V_49P_50V_52G_53A_54M_55F_67L_, Q9UKT9] | -0.83 | 1.28 | 1.78 | 1.71
FQCPVCGAMFTQKGNLLRHIKL [46F_47Q_49P_50V_52G_53A_54M_55F_67L_, Q9UKT9] | -0.606 | 2.26 | 2.34 | 3.58
FACPVCGAMFTQKGNLLRHIKL [46F_47A_49P_50V_52G_53A_54M_55F_67L_, Q9UKT9] | 2.83 | 0.812 | 0.601 | -0.0754
FSCPVCGAMFTQKGNLLRHIKL [46F_47S_49P_50V_52G_53A_54M_55F_67L_, Q9UKT9] | 1.68 | 0.847 | 1.55 | 0.449
FGCPVCGAMFTQKGNLLRHIKL [46F_47G_49P_50V_52G_53A_54M_55F_67L_, Q9UKT9] | 3.86 | 2.08 | 2.22 | 0.29
FNCPVCGAMFTQKGNLLRHIKL [46F_47N_49P_50V_52G_53A_54M_55F_67L_, Q9UKT9] | 0.95 | -0.0712 | 0.173 | 0.109
LHCNQCGFRCTQKGNLLRHIKL [46L_47H_49N_50Q_52G_53F_54R_55C_67L_, Q9UKT9] | -1.15 | -1.7 | -1.52 | -1.61
FRCPICGHQFTQKGNLLRHIKL [46F_47R_49P_50I_52G_53H_54Q_55F_67L_, Q9UKT9] | -2.97 | -2.88 | -2.09 | -1.65
FNCEICGRGFTQKGNLLRHIKL [46F_47N_49E_50I_52G_53R_54G_55F_67L_, Q9UKT9] | -0.684 | -2.34 | -2.3 | -2.43
FICDVCGADFTQKGNLLRHIKL [46F_47I_49D_50V_52G_53A_54D_55F_67L_, Q9UKT9] | -3.13 | -2.03 | -2.05 | -2.17
FTCEICGRSFTQKGNLLRHIKL [46F_47T_49E_50I_52G_53R_54S_55F_67L_, Q9UKT9] | -2.68 | -1.98 | -1.23 | -0.866
FVCNICGAAFTQKGNLLRHIKL [46F_47V_49N_50I_52G_53A_54A_55F_67L_, Q9UKT9] | -0.113 | 1.76 | 1.87 | 2.31
LVCNQCGFDCTQKGNLLRHIKL [46L_47V_49N_50Q_52G_53F_54D_55C_67L_, Q9UKT9] | -2.99 | -3.3 | -2.89 | -2.71
LTCNQCGFFCTQKGNLLRHIKL [46L_47T_49N_50Q_52G_53F_54F_55C_67L_, Q9UKT9] | -1.72 | -1.87 | -2.06 | -1.27
FQCPVCGAEFTQKGNLLRHIKL [46F_47Q_49P_50V_52G_53A_54E_55F_67L_, Q9UKT9] | 0.475 | 1.57 | 2.3 | 3.76
FSCPVCGAEFTQKGNLLRHIKL [46F_47S_49P_50V_52G_53A_54E_55F_67L_, Q9UKT9] | 1.12 | 0.204 | 1.45 | 0.472
FKCEVCGAEFTQKGNLLRHIKL [46F_47K_49E_50V_52G_53A_54E_55F_67L_, Q9UKT9] | -1.42 | -2.94 | -2.99 | -1.02
FVCPVCGAEFTQKGNLLRHIKL [46F_47V_49P_50V_52G_53A_54E_55F_67L_, Q9UKT9] | -0.775 | 1.8 | 1.37 | 2.53
FFCEVCGAEFTQKGNLLRHIKL [46F_47F_49E_50V_52G_53A_54E_55F_67L_, Q9UKT9] | 3.01 | 3.05 | 0.82 | 0.898
FNCEVCGAEFTQKGNLLRHIKL [46F_47N_49E_50V_52G_53A_54E_55F_67L_, Q9UKT9] | 0.9 | -1.18 | -1.23 | -0.895
FQCEVCGAEFTQKGNLLRHIKL [46F_47Q_49E_50V_52G_53A_54E_55F_67L_, Q9UKT9] | 0.65 | 0.856 | 1.61 | 3.7
FYCEVCGAEFTQKGNLLRHIKL [46F_47Y_49E_50V_52G_53A_54E_55F_67L_, Q9UKT9] | 3.4 | 2.95 | 2.08 | 0.0761
FTCEVCGAEFTQKGNLLRHIKL [46F_47T_49E_50V_52G_53A_54E_55F_67L_, Q9UKT9] | -0.301 | 1.19 | 0.247 | 1.9
FWCPICGHQFTQKGNLLRHIKL [46F_47W_49P_50I_52G_53H_54Q_55F_67L_, Q9UKT9] | -1.19 | 0.164 | -0.157 | -0.942
FHCNVCGALFTQKGNLLRHIKL [46F_47H_49N_50V_52G_53A_54L_55F_67L_, Q9UKT9] | -1.06 | -1.21 | -0.823 | -1.55
LTCEICGFDCTQKGNLLRHIKL [46L_47T_49E_50I_52G_53F_54D_55C_67L_, Q9UKT9] | -3.24 | -2.7 | -2.79 | -2.46
LLCNQCGFACTQKGNLLRHIKL [46L_47L_49N_50Q_52G_53F_54A_55C_67L_, Q9UKT9] | -2.26 | -2.6 | -2.27 | -1.53
FVCNQCGATFTQKGNLLRHIKL [46F_47V_49N_50Q_52G_53A_54T_55F_67L_, Q9UKT9] | -2.74 | -1.56 | -1.1 | -1.67
